# In PubChem BioAssay (EPA / NIEHS):
# Records with an inconclusive call do not appear. The source made the active and inactive calls. The calls were made as follows: active = hit-call score of the fitted dose curve at least 0.9, where 1 is the maximum; inconclusive = response in the unintended direction; inactive = score below 0.9.
# Read-out: organic anion transporter (SLCO1B1), SLCO1B1 (gene 10599)
# Assay: CLD_SLCO1B1_24hr: CellzDirect (CLD) Gene Expression Assay for organic anion transporter (SLCO1B1) at 24 hours (AID 2283690)
# Experimental: CLD_24hr is a cell-based, multiplexed-readout assay that uses hepatocyte, a human liver primary cell, with measurements taken at 24 hours after chemical dosing in a 96-well plate.CLD_SLCO1B1_24hr is one of 16 assay component(s) measured or calculated from the CLD_24hr assay. It is designed to make measurements of mRNA induction, a form of inducible reporter, as detected with chemiluminescence signals by Quantitative Nuclease Protection Assay (qNPA) technology.Data from the assay component CLD_SLCO1B1_24hr was analyzed at the endpoint, CLD_SLCO1B1_24hr, in the positive analysis fitting direction relative to DMSO as the negative control and baseline of activity. Using a type of inducible reporter, gain-of-signal activity can be used to understand changes in the reporter gene as they relate to the gene SLCO1B1. Furthermore, this assay endpoint can be referred to as a primary readout. To generalize the intended target to other relatable targets, this assay endpoint is annotated to the transporter intended target family, where subfamily is organic anion transporter.
# Human hepatocyte cultures were treated daily for two consecutive days with fresh dosing solutions containing appropriate concentrations of the 320 ToxCast chemicals (chemical identities were blinded to CellzDirect and other ToxCast collaborators), vehicle control (0.2% DMSO), and positive control inducers as summarized in Table 1. Due to the large number of treatment groups and chemicals examined, the ToxCast chemicals were divided into two groups (spanning two independent cultures of hepatocytes from separate donor preparations (Hu778: ToxCast plates 1 and 2; Hu776: ToxCast plates 3 and 4). Each preparation of human hepatocyte cultures was treated with respective vehicle control, medium only control, set of six positive controls/reference chemicals for the five hepatic receptor pathways, and a subset of eight of the ToxCast chemicals (indoxacarb, pyrithiobac-sodium, norflurazon, cyhalofop-butyl, methomyl, thiram, acetochlor, and propiconazole). These replicate data, coupled with internal replicates designed within the blinded ToxCast chemical library, provided additional data to evaluate interindividual differences between hepatocyte preparations and their potential impact on chemical profiles.Cell morphology and integrity were evaluated using phase-contrast microscopy as an indicator of hepatocyte cell health (Tyson & Green, 1987). Cultures for each treatment group (i.e., media, vehicle [0.2% DMSO], positive control inducers [multiple concentrations], and the ToxCast chemicals [multiple concentrations]) were observed and cell morphology was assessed relative to vehicle control cultures at each harvest time point (0, 6, 24, or 48 h). […] Images were evaluated at the conclusion of the study to assess changes in cell integrity and account for the effects of chemical exposure on uncharacteristic changes in concentration-dependent gene expression profiles. The results from these determinations of apparent cytotoxicity were annotated (yes/no) alongside the corresponding qNPA data for reference.At the conclusion of each treatment period, hepatocyte cultures (96-well) were washed with 1 volume of HBSS, lysed by addition of 25 ul ArrayPlate lysis buffer (HTG, Tucson, AZ), and 70 ul/well of Denaturation Oil, denatured by incubation at 95C for 10 min, and frozen at approximately -70C until analysis by nuclease protection assay (qNPA) (Roberts et al., 2007). For qNPA analysis, cell lysates were thawed at 50C for approximately 30 min, qNPA probes were added, and samples were incubated at 95C for 10 min to begin the detection process by denaturing the target RNA, dissociating the duplexes and secondary structure hybridization. At the conclusion of the hybridization period, S1 nuclease reagent was added to each sample to digest all nonprotected nucleotides at 50C for 60-90 min. […]
row,SMILES,outcome
1,COC(=O)c1cccc(C)c1S(=O)(=O)NC(=O)Nc1nc(OCC(F)(F)F)nc(N(C)C)n1,inactive
2,CCCCOC(=O)[C@@H](C)Oc1ccc(Oc2ccc(C(F)(F)F)cn2)cc1,inactive
3,CCCN(CCC)C(=O)SCC,inactive
4,CCC(C)OC(=O)N1CCCCC1CCO (stereo not drawn),inactive
5,COC(=O)c1ccc(I)cc1S(=O)(=O)NC(=O)Nc1nc(C)nc(OC)n1,inactive
6,CCCCC(CC)COC(=O)c1ccccc1C(=O)O (stereo not drawn),inactive
7,c1ccc(Nc2ccccc2)cc1,inactive
8,CCCOC(=O)NCCCN(C)C,inactive
9,CCCCCCC(C)OC(=O)COc1nc(F)c(Cl)c(N)c1Cl (stereo not drawn),inactive
10,C#CCOC(=O)[C@@H](C)Oc1ccc(Oc2ncc(Cl)cc2F)cc1,inactive
11,CCOC(=O)C(C)Oc1ccc(Oc2nc3ccc(Cl)cc3o2)cc1 (stereo not drawn),inactive
12,O=C(Nc1ccc([N+](=O)[O-])cc1Cl)c1cc(Cl)ccc1O,inactive
13,COCCO,inactive
14,CCNc1nc(N)nc(Cl)n1,inactive
15,CCOC(=O)[C@H](C)Oc1ccc(Oc2nc3ccc(Cl)cc3o2)cc1,inactive
16,CCSC(=O)N(CC(C)C)CC(C)C,inactive
17,CCC(O)=C1C(=O)CC(C(=O)O)CC1=O (stereo not drawn),inactive
18,CC1(C)C(C=C(Cl)Cl)C1C(=O)OCc1cccc(Oc2ccccc2)c1 (stereo not drawn),inactive
